This note sets out measurements from PubChem BioAssay (NCATS).

In assay [1] the target is Cytochrome P450 3A4 (Homo sapiens) (UniProt P08684). Put plainly: qHTS Assay for Inhibitors and Substrates of Cytochrome P450 3A4 (AID 884). Also: series mostly up to about 57 µM; % is scaled to controls: 0 for no effect and ±100 for the full control effect; nearly all actives have a fitted effect of over 50% in size. In short, it runs like this:
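Luminescent readout of luciferin produced by CYP3A4 (20 nM) dealkylation of Luciferin-PPXE, 25 uM (its KM). NADPH-driven reaction ran 60 min at RT after 10 min compound preincubation; data scaled to 57 uM ketoconazole as 100% inhibition.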
On the technique in general: In qHTS, concentration-response curves come from the screen itself.

Assay [2] has as its target Cytochrome P450 2C19 (Homo sapiens) (UniProt P33261). Put plainly: qHTS Assay for Inhibitors and Substrates of Cytochrome P450 2C19 (AID 899). Also: nearly all actives have a fitted effect of over 60% in size. Also: potency is read from the fitted curve at half-maximal effect. In short, it runs like this:
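5 nM human CYP2C19 with 10uM Luciferin-H EGE (at KM) in 50mM KPO4, compound preincubated 10 min at 37C, then NADPH regeneration for 60 min at 37C. Luciferin read by luminescence after detection reagent; normalized to 57uM ketoconazole as full inhibition.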

A short description of assay [3]: Confirmation and Secondary Assay for Modulators of Hemoglobin Beta Chain Splicing at IVS2 654 locus (AID 910).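 Also: HeLa cells stably carrying EGFP split by mutant beta-globin IVS2-654 intron; % of control where 0% means no effect.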 The method, boiled down:
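HeLa cells stably expressing EGFP interrupted by β-globin IVS2-654 intron, seeded overnight in Opti-MEM/2% FCS, then treated 2 days at 37 °C. Restored splicing read as total peak GFP intensity per well by laser scanning cytometry (488 nm excitation, 500–520 nm emission); 500 nM antisense PNA as control.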

A short description of assay [4]: Confirmation and Secondary Assay for Modulators of Hemoglobin Beta Chain Splicing at IVS2 705 locus (AID 930).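 Also: HeLa cells stably expressing the EGFP-705 splicing reporter; series mostly up to about 46 µM; % of control where 0% means no effect.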 The method, boiled down: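 HeLa cells stably carrying EGFP interrupted by mutant beta-globin IVS2-705 intron (CMV-driven) were seeded at 500 cells/well, treated next day with compound for 2 days at 37C; corrected splicing restores EGFP, read as total peak GFP intensity per well.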

The target of assay [5] is Cytochrome P450 3A4 (Homo sapiens) (UniProt P08684). Description: qHTS Assay for Activators of Cytochrome P450 3A4 (AID 885). Also: nearly all actives have a fitted effect of over 65% in size. The method, boiled down:
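Using 20nM recombinant human CYP3A4 in potassium phosphate (200mM), substrate Luciferin-PPXE at 25uM, luminescent luciferin detection followed a 60-min RT NADPH reaction; data scaled to 57 uM ketoconazole.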

Assay [6] concerns the target Cytochrome P450 2D6 (Homo sapiens) (UniProt P10635). Put plainly: qHTS Assay for Inhibitors and Substrates of Cytochrome P450 2D6 (AID 891).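 Also: luciferin methyl ether substrate demethylated by CYP2D6 with NADPH regeneration; % is scaled to controls: 0 for no effect and ±100 for the full control effect; nearly all actives have a fitted effect of over 60% in size.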 The method, boiled down:
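Luminescent read-out of luciferin formed by 5 nM human CYP2D6 demethylating 30 uM Luciferin-ME EGE (Km level) over 60 min at room temperature after NADPH regeneration addition. Data normalized to full inhibition by 1.43 uM quinidine.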

Assay [7] can be described thus: qHTS Assay for Identification of Small Molecule Agonists for Hypoxia Response Element Signaling Pathway (AID 914; active = well fitted activation curve with a large enough effect in the signal ratio, with a control signal flat, not every such curve was filed as active; the % refers to the signal ratio; also: % of control where 0% means no effect). The following applies: ME-180 HRE-bla reporter, beta-lactamase ratio, CoCl2, 17 h; hits give high values. The method, boiled down: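 ME-180 cells carrying an HRE-driven beta-lactamase reporter were treated with compounds in a titration series plus an EC50 level of CoCl2 for 17 h at 37 degrees Celsius; CCF4 readout as the 460nm/530nm ratio gave AC50 values.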

Values joined by “and” are separate entries in the source; they are usually repeats but may differ in a detail not shown here. Equal values may be shown once. Unmarked numbers belong to inactive results. Results filed as inconclusive are left out. Active and inactive are the calls of the source. Unless noted, calls follow the shape of the dose curve; as a rule, active = well fitted curve in the direction sought with a large enough effect; inconclusive = small, poorly fitted or top-dose-only effect, or another doubt; inactive = no such curve, though single readings can be large; an effect the other way counts as inactive or inconclusive.

Sequence of Cytochrome P450 2C19 (Homo sapiens) (P33261 whole entry, looked up): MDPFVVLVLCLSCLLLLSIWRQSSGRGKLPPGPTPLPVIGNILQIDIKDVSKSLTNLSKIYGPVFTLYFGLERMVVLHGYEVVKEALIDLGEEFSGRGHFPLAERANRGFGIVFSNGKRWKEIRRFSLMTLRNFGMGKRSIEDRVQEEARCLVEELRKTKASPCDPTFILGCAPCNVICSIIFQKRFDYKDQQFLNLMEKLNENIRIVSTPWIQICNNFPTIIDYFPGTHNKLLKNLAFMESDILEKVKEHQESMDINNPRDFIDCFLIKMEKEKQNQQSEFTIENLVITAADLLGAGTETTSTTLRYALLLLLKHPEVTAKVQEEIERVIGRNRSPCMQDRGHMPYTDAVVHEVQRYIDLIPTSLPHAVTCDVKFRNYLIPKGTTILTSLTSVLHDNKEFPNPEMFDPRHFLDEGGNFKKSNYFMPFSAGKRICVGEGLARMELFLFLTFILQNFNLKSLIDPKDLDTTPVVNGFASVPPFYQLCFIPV
Sequence of Cytochrome P450 2D6 (Homo sapiens) (P10635 whole entry, looked up): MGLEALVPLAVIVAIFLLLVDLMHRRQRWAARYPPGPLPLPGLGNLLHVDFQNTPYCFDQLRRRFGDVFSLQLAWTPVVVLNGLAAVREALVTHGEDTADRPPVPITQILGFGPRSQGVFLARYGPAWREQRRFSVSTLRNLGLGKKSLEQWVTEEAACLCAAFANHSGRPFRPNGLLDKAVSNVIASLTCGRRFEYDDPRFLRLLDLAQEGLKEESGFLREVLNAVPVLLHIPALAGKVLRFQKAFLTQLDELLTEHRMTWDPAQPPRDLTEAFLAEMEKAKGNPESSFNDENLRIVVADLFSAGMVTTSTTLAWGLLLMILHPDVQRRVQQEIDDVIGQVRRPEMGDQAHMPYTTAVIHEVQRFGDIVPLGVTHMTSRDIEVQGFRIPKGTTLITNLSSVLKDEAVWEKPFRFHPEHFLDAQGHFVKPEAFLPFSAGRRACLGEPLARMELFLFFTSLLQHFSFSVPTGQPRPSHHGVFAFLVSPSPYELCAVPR
Sequence of Cytochrome P450 3A4 (Homo sapiens) (P08684 whole entry, looked up): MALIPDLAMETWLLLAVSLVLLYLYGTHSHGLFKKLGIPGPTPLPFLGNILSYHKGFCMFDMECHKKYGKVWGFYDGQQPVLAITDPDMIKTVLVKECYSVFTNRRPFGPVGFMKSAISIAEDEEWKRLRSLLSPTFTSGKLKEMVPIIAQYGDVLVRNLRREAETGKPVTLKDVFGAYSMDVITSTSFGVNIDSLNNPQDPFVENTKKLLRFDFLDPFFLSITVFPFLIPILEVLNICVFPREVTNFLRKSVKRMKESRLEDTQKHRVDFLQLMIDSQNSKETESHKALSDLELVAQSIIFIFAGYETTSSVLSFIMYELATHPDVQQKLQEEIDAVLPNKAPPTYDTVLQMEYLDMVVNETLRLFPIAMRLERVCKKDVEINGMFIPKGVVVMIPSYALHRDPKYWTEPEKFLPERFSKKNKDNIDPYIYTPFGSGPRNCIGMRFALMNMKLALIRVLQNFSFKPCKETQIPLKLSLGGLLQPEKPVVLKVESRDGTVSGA

As for `CC12C=C(/C=C/CCc3ccco3)C(C)(C1)C(CCc1ccco1)CC2=O` (stereo not drawn), in assay [1], the activity change, negative = inhibition is -9.62% [at 11.4 µM]. Moreover, the Potency entry in assay [2] is “inactive”.

Consider `NC(C(=O)O)C(O)C(=O)O` (stereo not drawn), for which the Potency entry in assay [1] was “inactive”. Also, the call in assay [3] and in assay [4] was inactive.

Regarding `CC(=O)OC[C@@H]1O[C@H](C/C=N\OCC[C@H]2C=C[C@H](OC(C)=O)[C@@H](COC(C)=O)O2)C=C[C@@H]1OC(C)=O`, the activity change, positive = activation in assay [5] was -31% [at 11.4 µM]. In assay [2], the Potency entry was “inactive”.

Turning to `C[C@@H]1/C=C\CC(=O)OC[C@H](C)C(=O)N[C@@H](Cc2ccccc2)C(=O)OC1`, the activity change, positive = activation in assay [5] is -37.2% [at 11.4 µM]. Further, the Potency result in assay [6] and in assay [2] was “inactive” throughout.

For `CCC12C=C(/C=C/c3ccccc3)C(CC)(C1)C(c1ccccc1)CC2=O` (stereo not drawn), the activity change, positive = activation in assay [5] is -32.8% [at 11.4 µM]. Moreover, in assay [6], the Potency entry is “inactive”. For the same molecule, in assay [2], the Potency is 5.01 µM (active).

For the molecule `CC(=O)OC[C@@H]1O[C@@H](O/N=C2/C[C@@H](O)[C@@H](O)[C@@H]3[C@@H]4C(=O)N(c5cccc(Oc6ccccc6)c5)C(=O)[C@H]4CC[C@H]23)[C@H](OC(C)=O)[C@H](OC(C)=O)[C@@H]1OC(C)=O`, the activity change, positive = activation in assay [5] was -36.6% [at 11.4 µM]. For the same molecule, the Potency result in assay [2] was “inactive”.

`C=CCc1cccc(C2C(C)CCC3C(=O)N4C(CCC(C)C4c4cccc(CC=C)c4)C(=O)N32)c1` (stereo not drawn): the activity change, positive = activation in assay [5] is -58.4% [at 11.4 µM]. In addition, in assay [2], the Potency entry is “inactive”.

On to `C/C=C/OC(=O)NC(c1ccccc1)[C@]1(C(C)=O)CCCC1=O` (stereo partly drawn), for which the activity change, positive = activation in assay [5] was -53.9% [at 11.4 µM]. Also, the Potency entry in assay [6] is “inactive”. Besides, in assay [2], the Potency was 0.199 µM (active).

Regarding `C=C1C2CC[C@@]3(C)C(c4ccoc4)OC(=O)C[C@@]13OC1CC(OC(C)=O)C(C)(C)C(CC(=O)OC)[C@@]12C` (stereo partly drawn), the Potency result in assay [5] was “inactive”. For the same molecule, the molecule was called inactive in assay [3] and in assay [4].

Take `C=CC(C1=CC(=O)C(OC)=C(OC)C1=O)c1ccccc1` (stereo not drawn): the Potency entry in assay [5] is “inactive”. Moreover, the call in assay [3] and in assay [4] was inactive.

For `C[C@@H]1OC2C3=C(C(=O)[C@H]4O[C@@H]4[C@H]3O)[C@@H]1[C@H]1[C@H](C)OC=C3[C@H](O)[C@H]4O[C@H]4/C(=N\OCc4ccccc4)[C@@]321`, in assay [5], the activity change, positive = activation is -58.8% [at 11.4 µM]. Also, the Potency result in assay [2] was “inactive”.

In the case of `COC(=O)C(/C=C/C(C)Cc1cc(Br)cc(OCc2ccccc2)c1OC)OCc1ccccc1` (stereo not drawn), the activity change, positive = activation in assay [5] is -50.4% [at 11.4 µM]. The Potency result in assay [6] and in assay [2] was “inactive” throughout.

In the case of `CC(C)CO/N=C1/C[C@@H](O)[C@@H](O)[C@@H]2[C@@H]3C(=O)N(Cc4ccc5c(c4)OCO5)C(=O)[C@H]3CC[C@H]12`, in assay [5], the activity change, positive = activation is -96.6% [at 11.4 µM]. Further, the Potency in assay [2] is 3.98 µM (active).

Turning to `COC(=O)C1=C(C)N(Cc2ccccc2)[C@]23O[C@](C(=O)OC)(C(=O)N2C1c1ccccc1)C1C(=O)N(C)C(=O)C13` (stereo partly drawn), the activity change, positive = activation in assay [5] was -51.8% [at 11.4 µM] and -36.4% [at 11.4 µM]. The Potency entry in assay [6] and in assay [2] was “inactive” in each case.

Regarding `COC(=O)C(C(=O)OC)C1O[C@@]23COCCC2(C)C3c2ccccc21` (stereo partly drawn), the activity change, positive = activation in assay [5] is -34.9% [at 11.4 µM]. The Potency result in assay [6] and in assay [2] was “inactive” in each case.

Consider `CO[C@@H]1COC(=O)C/C=C\[C@H](C)COC(=O)[C@H](Cc2ccccc2)NC(=O)C/C=C\[C@H]1C`, for which the activity change, positive = activation in assay [5] is -56.6% [at 11.4 µM]. Further, the Potency in assay [2] was 2.51 µM (active).

For the molecule `CC1CCC2C(=O)N3C(CCC(C)[C@H]3c3cccc(N4CCCC4=O)c3)C(=O)N2C1c1cccc(N2CCCC2=O)c1` (stereo partly drawn), the activity change, positive = activation in assay [5] was -53.3% [at 11.4 µM]. Moreover, the Potency result in assay [6] and in assay [2] was “inactive” throughout.

Consider `C/C(CCN1CCc2nc(-c3ccccc3)c(-c3ccccc3)cc2C1)=N\OC[C@@H](C)[C@H](OCc1ccccc1)C(C)C`, for which the activity change, positive = activation in assay [5] was -51.7% [at 11.4 µM]. Further, in assay [2], the Potency was 1.58 µM (active).

`CCCCCCCC#Cc1ccccc1C(NC(=O)OC)C(C(=O)OC)C(=O)OC` (stereo not drawn): the activity change, positive = activation in assay [5] was -56.4% [at 11.4 µM]. Also, in assay [6], the Potency result is “inactive”. The Potency in assay [2] is 2.51 µM (active).

For `CC(C)c1c(O)ccc2c1CCC1C(C)(C)CCC[C@@]21C` (stereo partly drawn), the Potency entry in assay [5] was “inactive”. Further, the molecule was classed as inactive in assay [3] and in assay [4].

Regarding `COc1ccc(OC)c(-c2ccccc2/C=N/NS(=O)(=O)c2ccc(C)cc2)c1`, in assay [5], the activity change, positive = activation is -59.9% [at 11.4 µM]. The Potency entry in assay [6] was “inactive”. For the same molecule, the Potency in assay [2] was 0.1 µM (active).

`COc1ccc(-c2coc3c(OC)c(OC)cc(O)c3c2=O)cc1`: the Potency result in assay [5] was “inactive”. The result in assay [3] and in assay [4] was inactive.

For `C/C(CCN1CCc2nc(-c3ccccc3)c(-c3ccccc3)cc2C1)=N\O[C@@H](C)c1cn([C@H](CO)Cc2ccccc2)nn1`, the activity change, positive = activation in assay [5] is -54.2% [at 11.4 µM] and -52.4% [at 11.4 µM]. In addition, the activation in assay [7] was -1.74% and -5.69%.

Take `C[C@@H]1O[C@H]2C3=C(C(=O)[C@H]4O[C@@H]4[C@H]3O)[C@@H]1[C@@H]1[C@@H](C)OC=C3[C@H](O)[C@H]4O[C@@H]4/C(=N\OCc4ccccc4)[C@]312`: the activity change, positive = activation in assay [5] is -31.8% [at 11.4 µM]. Also, the Potency in assay [2] was 0.631 µM (active).

Consider `CCCCCC(=O)O[C@@]1(C(C)=O)CCC2C3CCC4=CC(=O)CC[C@@]4(C)C3CC[C@]21C` (stereo partly drawn), for which the Potency entry in assay [5] is “inactive”. In addition, the outcome in assay [3] was inactive.

Turning to `O=C1[C@@H]2[C@H]3[C@H](O)[C@H](O)C/C(=N/OC[C@@H](O)COCc4ccco4)[C@@H]3CC[C@H]2C(=O)N1c1ccc(F)cc1F`, the activity change, positive = activation in assay [5] was -48.8% [at 11.4 µM]. Further, the Potency entry in assay [2] was “inactive”.

In the case of `CC/C=C\CC[C@H](OC(=O)c1ccc(Br)cc1)C1=CCCCC1=O`, in assay [5], the activity change, positive = activation was -40.7% [at 11.4 µM]. Also, in assay [2], the Potency is 2 µM (active).

Regarding `COc1cc(C2c3cc4c(cc3C(O)[C@H]3COC(=O)C23)OCO4)cc(OC)c1OC` (stereo partly drawn), the Potency entry in assay [5] is “inactive”. In addition, the result in assay [3] and in assay [4] was inactive.

Take `COC(=O)[C@@H]1CC[C@H](C)[C@@H](c2ccc(C)cc2)N1C(=O)c1ccc(/C=N\OC[C@@H]2O[C@H](c3ccccc3)C=C[C@@H]2Oc2ccc(OC)cc2)cc1`: the activity change, positive = activation in assay [5] is -30% [at 11.4 µM]. Moreover, in assay [2], the Potency is 0.0501 µM (active).
